# Measured values published in PubChem BioAssay (EPA / NIEHS).
# Results filed as inconclusive are left out. Calls of active or inactive are those of the source. How the source made its calls: active means hit-call score of the fitted dose curve at least 0.9, where 1 is the maximum; inconclusive means response in the unintended direction; inactive means score below 0.9.
# Tests used:
# [1] = molecular target: rabbit Imidazoline 2 Central (I2C), CKB (gene 100009085) (UniProt P00567); assay: NVS_ENZ_rabI2C: NovaScreen (NVS) Enzymatic Assay for rabbit Imidazoline 2 Central (I2C) (AID 2283228)
# Summary of the method: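 Rabbit brain membranes, cell-free; readout by filter-based scintillation counting 1.5 hours after dosing, loss of signal vs DMSO. Initial duplicate test at 25 uM, then concentration-response with 50 uM top concentration.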
# [2] = molecular target: bovine Dopamine Receptor (DR), Non-selective Binding, DRD1 (gene 281125) (UniProt Q95136); assay: NVS_GPCR_bDR_NonSelective: NovaScreen (NVS) G Protein-Coupled Receptor Assay for bovine Dopamine Receptor (DR), Non-selective Binding (AID 2283241)
# Summary of the method: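 Bovine striatal membranes; radioligand displacement read by filtration and scintillation counting 1 h after dosing, loss of signal vs DMSO. Screened in duplicate at 25 uM, then concentration-response for hits.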
# [3] = molecular target: sheep Cyclooxygenase-1 (Cox1), PTGS1 (gene 443551) (UniProt P05979); assay: NVS_ENZ_oCOX1: NovaScreen (NVS) Enzymatic Assay for sheep Cyclooxygenase-1 (Cox1) (AID 2283239);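 further: actives reduce cyclooxygenase activity so potencies are for inhibitors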
# Summary of the method: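 Cell-free colorimetric assay of enzyme activity in a native extract of ovine seminal vesicles. Absorbance was read 0.66 hour after compound addition. Loss of signal relative to the DMSO negative control was scored, with actives from the 25 uM duplicate primary screen retested in concentration series.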
# [4] = molecular target: human Vascular Endothelial Growth Factor Receptor 1 (VEGFR1), FLT1 (gene 2321) (UniProt P17948); assay: NVS_ENZ_hVEGFR1: NovaScreen (NVS) Enzymatic Assay for human Vascular Endothelial Growth Factor Receptor 1 (VEGFR1) (AID 2283226)
# Summary of the method: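 Cell-free assay of recombinant human VEGFR1 kinase with substrate, measured 1 h after dosing; fluorescence with electrophoretic mobility-shift separation of substrate and product, referenced to DMSO; primary screen at 25 uM in duplicate, actives then run in concentration series.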
# [5] = molecular target: sheep Cyclooxygenase-2 (Cox2), PTGS2 (gene 443460) (UniProt P79208); assay: NVS_ENZ_oCOX2: NovaScreen (NVS) Enzymatic Assay for sheep Cyclooxygenase-2 (Cox2) (AID 2283231)
# Summary of the method: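 Enzyme extracted from ovine placenta tested cell-free; activity read colorimetrically by absorbance 0.66 hour after dosing. Primary screen in duplicate at 25 uM; hits rerun as concentration series to 50 uM, loss of signal versus DMSO baseline.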
# [6] = molecular target: rat Constitutive Nitric Oxide Synthase (CNOS), Nos1 (gene 24598) (UniProt P29476); assay: NVS_ENZ_rCNOS: NovaScreen (NVS) Enzymatic Assay for rat Constitutive Nitric Oxide Synthase (CNOS) (AID 2283236)
# Summary of the method: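 Enzyme activity in rat brain membrane preparation, read 1 h after dosing by filter-based radiometric scintillation counting. Primary screen in duplicate at 25 uM; actives (e.g., ≥30% inhibition) then run in concentration-response up to 50 uM.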
# [7] = molecular target: human Vascular Endothelial Growth Factor Receptor 2 (VEGFR2), KDR (gene 3791) (UniProt P35968); assay: NVS_ENZ_hVEGFR2: NovaScreen (NVS) Enzymatic Assay for human Vascular Endothelial Growth Factor Receptor 2 (VEGFR2) (AID 2283230)
# Summary of the method: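 Cell-free recombinant VEGFR2 kinase, fluorescent substrate with electrophoretic mobility-shift separation; read 1 h after dosing. Screened at 25 uM in duplicate, hits to concentration-response up to 50 uM; loss-of-signal versus DMSO.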
# [8] = NVS_GPCR_bNPY_NonSelective: NovaScreen (NVS) G Protein-Coupled Receptor Assay for bovine Neuropeptide Y (NPY) Receptor, Non-selective Binding (AID 2283245)
# Summary of the method: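 Bovine hippocampal membranes incubated 1 hour with radioligand and test chemical. Bound ligand measured by filter-based scintillation counting. Single-concentration screen at 25 uM in duplicate, then concentration-response up to 50 uM.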
# [9] = molecular target: Adenosine receptor A1 (Bos taurus) (UniProt P28190); assay: NVS_GPCR_bAdoR_NonSelective: NovaScreen (NVS) G Protein-Coupled Receptor Assay for bovine Adenosine Receptor (AdoR), Non-selective Binding (AID 2283244)
# Summary of the method: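 Bovine striatal membranes, radioligand displacement binding, 1 h after dosing, filter-based scintillation counting. Screened in duplicate at 25 uM, then concentration-response up to 50 uM; loss of specific binding relative to DMSO.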
# [10] = molecular target: human Vascular Endothelial Growth Factor Receptor 3 (VEGFR3), FLT4 (gene 2324) (UniProt P35916); assay: NVS_ENZ_hVEGFR3: NovaScreen (NVS) Enzymatic Assay for human Vascular Endothelial Growth Factor Receptor 3 (VEGFR3) (AID 2283229)
# Summary of the method: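 Cell-free recombinant VEGFR3 kinase reaction with fluorescent substrate, read 1 h after dosing by electrophoretic mobility shift separation of substrate and product. Single-concentration duplicate screen at 25 uM, then concentration-response up to 50 uM; loss of activity versus DMSO.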
# Sequence of rabbit Imidazoline 2 Central (I2C), CKB (gene 100009085) (P00567 whole entry, looked up): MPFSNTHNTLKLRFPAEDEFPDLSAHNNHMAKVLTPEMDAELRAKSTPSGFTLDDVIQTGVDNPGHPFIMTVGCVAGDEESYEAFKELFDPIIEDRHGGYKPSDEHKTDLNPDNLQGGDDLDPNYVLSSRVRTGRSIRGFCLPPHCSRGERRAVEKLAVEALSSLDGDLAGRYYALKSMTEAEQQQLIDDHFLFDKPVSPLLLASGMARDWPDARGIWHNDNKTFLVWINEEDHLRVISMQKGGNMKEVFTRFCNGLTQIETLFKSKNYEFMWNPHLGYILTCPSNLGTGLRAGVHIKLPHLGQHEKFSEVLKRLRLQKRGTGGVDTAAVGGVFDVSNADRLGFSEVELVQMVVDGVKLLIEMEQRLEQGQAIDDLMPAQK
# Sequence of human Vascular Endothelial Growth Factor Receptor 1 (VEGFR1), FLT1 (gene 2321) (P17948 whole entry, looked up): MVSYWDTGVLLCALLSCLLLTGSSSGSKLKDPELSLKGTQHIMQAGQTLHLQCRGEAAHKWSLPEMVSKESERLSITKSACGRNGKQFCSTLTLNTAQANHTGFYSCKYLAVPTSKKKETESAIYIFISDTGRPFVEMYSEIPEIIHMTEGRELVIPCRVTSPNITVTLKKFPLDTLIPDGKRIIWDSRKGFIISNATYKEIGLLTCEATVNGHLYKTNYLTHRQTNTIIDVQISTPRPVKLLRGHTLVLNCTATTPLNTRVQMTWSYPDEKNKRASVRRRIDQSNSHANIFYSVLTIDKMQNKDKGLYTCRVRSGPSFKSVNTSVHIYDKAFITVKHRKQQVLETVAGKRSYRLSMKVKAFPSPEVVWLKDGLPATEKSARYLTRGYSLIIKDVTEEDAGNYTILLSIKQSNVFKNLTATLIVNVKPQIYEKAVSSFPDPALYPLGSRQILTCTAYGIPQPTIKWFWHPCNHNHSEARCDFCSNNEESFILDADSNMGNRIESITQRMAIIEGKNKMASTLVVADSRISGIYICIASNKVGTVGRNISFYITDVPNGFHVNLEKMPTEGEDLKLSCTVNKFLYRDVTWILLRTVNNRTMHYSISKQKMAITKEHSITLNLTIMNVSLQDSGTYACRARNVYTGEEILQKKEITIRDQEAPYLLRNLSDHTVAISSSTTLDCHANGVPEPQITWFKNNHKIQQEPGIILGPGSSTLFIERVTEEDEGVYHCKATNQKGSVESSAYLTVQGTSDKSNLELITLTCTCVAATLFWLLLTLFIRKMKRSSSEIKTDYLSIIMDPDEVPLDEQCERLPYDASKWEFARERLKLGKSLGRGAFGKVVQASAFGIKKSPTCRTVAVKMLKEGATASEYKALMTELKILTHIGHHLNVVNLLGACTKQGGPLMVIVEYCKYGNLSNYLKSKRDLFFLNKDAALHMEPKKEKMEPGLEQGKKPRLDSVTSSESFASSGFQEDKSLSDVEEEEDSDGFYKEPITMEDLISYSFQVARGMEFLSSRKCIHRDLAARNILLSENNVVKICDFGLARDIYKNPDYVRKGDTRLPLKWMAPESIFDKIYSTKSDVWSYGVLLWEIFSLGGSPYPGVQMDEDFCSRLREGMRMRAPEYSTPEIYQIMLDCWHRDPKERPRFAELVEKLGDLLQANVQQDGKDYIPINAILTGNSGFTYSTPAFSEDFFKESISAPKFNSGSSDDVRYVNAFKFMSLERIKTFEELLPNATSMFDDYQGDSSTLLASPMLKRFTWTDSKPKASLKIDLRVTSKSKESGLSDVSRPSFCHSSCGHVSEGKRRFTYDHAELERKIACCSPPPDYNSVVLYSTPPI
# Sequence of bovine Dopamine Receptor (DR), Non-selective Binding, DRD1 (gene 281125) (Q95136 whole entry, looked up): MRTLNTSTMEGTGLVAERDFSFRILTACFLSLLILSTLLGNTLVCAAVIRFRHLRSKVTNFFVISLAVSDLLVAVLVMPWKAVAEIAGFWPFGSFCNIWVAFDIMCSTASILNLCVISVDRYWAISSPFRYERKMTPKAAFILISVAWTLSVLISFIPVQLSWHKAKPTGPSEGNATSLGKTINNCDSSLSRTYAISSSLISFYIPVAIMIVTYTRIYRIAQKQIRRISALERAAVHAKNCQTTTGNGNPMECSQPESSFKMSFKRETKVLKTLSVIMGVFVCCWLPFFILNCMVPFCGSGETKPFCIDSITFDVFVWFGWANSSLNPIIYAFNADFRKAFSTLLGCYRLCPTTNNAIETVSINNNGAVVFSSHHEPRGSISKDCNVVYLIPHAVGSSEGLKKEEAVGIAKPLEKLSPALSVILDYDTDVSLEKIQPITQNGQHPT
# Sequence of sheep Cyclooxygenase-1 (Cox1), PTGS1 (gene 443551) (P05979 whole entry, looked up): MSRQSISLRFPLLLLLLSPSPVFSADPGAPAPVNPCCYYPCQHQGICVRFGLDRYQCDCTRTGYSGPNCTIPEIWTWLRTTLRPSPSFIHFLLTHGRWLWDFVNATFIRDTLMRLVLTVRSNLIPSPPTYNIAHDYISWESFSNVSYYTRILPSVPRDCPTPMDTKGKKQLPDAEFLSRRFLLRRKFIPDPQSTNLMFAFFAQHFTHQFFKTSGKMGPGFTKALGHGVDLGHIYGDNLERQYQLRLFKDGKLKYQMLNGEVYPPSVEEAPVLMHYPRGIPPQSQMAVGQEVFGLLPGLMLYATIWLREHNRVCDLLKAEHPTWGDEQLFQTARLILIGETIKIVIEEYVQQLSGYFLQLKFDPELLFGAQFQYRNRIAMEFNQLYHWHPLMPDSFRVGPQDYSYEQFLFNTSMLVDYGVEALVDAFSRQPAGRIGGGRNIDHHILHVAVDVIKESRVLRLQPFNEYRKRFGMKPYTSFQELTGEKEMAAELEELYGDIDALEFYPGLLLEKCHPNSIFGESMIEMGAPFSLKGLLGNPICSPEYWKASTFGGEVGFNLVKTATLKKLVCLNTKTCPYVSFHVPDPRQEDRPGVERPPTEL
# Sequence of human Vascular Endothelial Growth Factor Receptor 2 (VEGFR2), KDR (gene 3791) (P35968 whole entry, looked up): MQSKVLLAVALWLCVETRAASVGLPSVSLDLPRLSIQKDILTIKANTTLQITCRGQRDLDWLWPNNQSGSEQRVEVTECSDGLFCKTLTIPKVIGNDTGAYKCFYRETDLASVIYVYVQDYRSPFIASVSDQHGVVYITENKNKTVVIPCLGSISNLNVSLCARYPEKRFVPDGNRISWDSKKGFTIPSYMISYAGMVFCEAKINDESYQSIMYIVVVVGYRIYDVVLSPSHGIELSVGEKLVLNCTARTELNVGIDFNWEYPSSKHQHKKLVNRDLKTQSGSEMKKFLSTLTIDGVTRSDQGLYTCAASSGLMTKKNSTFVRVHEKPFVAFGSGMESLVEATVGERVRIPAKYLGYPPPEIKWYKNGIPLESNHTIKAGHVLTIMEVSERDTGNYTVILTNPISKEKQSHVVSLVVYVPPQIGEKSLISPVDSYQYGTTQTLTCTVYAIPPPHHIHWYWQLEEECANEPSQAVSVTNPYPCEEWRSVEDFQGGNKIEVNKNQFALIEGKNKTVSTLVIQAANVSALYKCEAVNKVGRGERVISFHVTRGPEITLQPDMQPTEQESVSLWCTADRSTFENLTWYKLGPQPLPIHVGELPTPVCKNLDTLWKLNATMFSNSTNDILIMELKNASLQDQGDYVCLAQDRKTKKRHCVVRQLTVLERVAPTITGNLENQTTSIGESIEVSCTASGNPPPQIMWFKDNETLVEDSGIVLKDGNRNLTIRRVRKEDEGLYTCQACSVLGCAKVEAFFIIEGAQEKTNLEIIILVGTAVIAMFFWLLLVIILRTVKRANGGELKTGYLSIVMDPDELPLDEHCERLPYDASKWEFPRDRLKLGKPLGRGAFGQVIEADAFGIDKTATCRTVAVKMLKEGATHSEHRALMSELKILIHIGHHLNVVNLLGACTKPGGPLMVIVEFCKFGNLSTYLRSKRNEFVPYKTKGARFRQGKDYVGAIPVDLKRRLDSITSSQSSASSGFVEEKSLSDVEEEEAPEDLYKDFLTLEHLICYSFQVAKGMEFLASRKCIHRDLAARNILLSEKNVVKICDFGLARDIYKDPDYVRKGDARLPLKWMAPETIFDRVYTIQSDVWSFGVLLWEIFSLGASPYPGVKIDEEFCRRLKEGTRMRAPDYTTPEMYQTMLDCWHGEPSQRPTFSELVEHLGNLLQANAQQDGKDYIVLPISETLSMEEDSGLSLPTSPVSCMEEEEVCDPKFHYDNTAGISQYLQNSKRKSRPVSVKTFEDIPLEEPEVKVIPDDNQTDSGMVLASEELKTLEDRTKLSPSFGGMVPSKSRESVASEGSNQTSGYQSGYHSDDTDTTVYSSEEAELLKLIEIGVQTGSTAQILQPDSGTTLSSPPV
# Sequence of sheep Cyclooxygenase-2 (Cox2), PTGS2 (gene 443460) (P79208 whole entry, looked up): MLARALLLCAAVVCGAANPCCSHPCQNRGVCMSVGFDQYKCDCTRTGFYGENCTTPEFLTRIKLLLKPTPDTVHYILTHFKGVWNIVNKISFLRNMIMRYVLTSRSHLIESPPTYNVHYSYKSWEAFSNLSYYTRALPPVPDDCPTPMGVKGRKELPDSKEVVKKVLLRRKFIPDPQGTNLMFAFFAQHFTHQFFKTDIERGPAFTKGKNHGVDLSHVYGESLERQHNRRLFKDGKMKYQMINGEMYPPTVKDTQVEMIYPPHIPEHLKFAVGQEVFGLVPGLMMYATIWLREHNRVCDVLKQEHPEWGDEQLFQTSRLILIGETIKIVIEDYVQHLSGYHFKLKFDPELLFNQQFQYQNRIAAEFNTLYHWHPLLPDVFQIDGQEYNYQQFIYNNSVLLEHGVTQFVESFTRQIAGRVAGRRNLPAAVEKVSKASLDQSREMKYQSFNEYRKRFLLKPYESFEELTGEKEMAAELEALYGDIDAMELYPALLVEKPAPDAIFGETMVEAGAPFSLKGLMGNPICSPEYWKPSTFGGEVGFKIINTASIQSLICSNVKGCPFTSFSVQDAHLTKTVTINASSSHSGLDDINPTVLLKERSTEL
# Sequence of Adenosine receptor A1 (Bos taurus) (P28190 whole entry, looked up): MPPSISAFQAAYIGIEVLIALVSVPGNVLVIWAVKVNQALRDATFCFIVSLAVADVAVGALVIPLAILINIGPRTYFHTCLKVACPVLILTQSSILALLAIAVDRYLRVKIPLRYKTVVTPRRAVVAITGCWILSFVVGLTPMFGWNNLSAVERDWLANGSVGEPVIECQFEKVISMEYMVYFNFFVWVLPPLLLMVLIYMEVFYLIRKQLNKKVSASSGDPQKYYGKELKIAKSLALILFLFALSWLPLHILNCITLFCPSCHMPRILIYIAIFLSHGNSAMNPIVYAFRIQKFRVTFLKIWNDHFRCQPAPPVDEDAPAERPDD
compound,measurement,setting,value
CN(C)CCOC(c1ccccc1)c1ccccc1,AC50,[1],8.46 µM (active)
same,AC50,[2],5.83 µM (active)
CN(Cc1cnc2nc(N)nc(N)c2n1)c1ccc(C(=O)N[C@@H](CCC(=O)O)C(=O)O)cc1,AC50,[3],1.98 µM (active)
CCCCCCCCCCCCCCCCCC[N+](C)(C)Cc1ccccc1,outcome,[4],inactive
same,outcome,[3],inactive
CCCCC=O,outcome,[5],inactive
CNNCc1ccc(C(=O)NC(C)C)cc1,AC50,[3],25 µM (active)
CCC(=O)O,AC50,[3],0.00683 µM (active)
N=C(N)c1ccc(OCCCCCOc2ccc(C(=N)N)cc2)cc1,AC50,[1],0.0332 µM (active)
same,AC50,[5],7.19 µM (active)
same,AC50,[6],6.42 µM (active)
same,outcome,[2],inactive
CS(=O)(=O)c1ccc([C@@H](CC2CCCC2)C(=O)Nc2cnccn2)cc1Cl,AC50,[5],25 µM (active)
CCCCc1oc2ccccc2c1C(=O)c1cc(I)c(OCCN(CC)CC)c(I)c1,outcome,[1],inactive
same,outcome,[7],inactive
same,outcome,[8],inactive
CC1=NN(c2ccccc2)C(=O)C1,AC50,[3],28.2 µM (active)
O=C(CCCN1CCC(O)(c2ccc(Cl)cc2)CC1)c1ccc(F)cc1,AC50,[1],14.4 µM (active)
same,AC50,[2],0.0124 µM (active)
O=C(c1ccccc1)c1ccccc1,outcome,[9],inactive
NC(=NCCCCCCN=C(N)/N=C(\N)Nc1ccc(Cl)cc1)/N=C(\N)Nc1ccc(Cl)cc1,AC50,[4],27.6 µM (active)
Cc1ccc(C(=O)c2ccccc2)cc1,AC50,[3],15.5 µM (active)
CCCCCCCCCCCCOS(=O)(=O)O,AC50,[10],29.3 µM (active)
same,AC50,[7],16.9 µM (active)
same,outcome,[6],inactive
same,outcome,[9],inactive
Cc1[nH]nc2c1N=C(c1ccccc1Cl)c1cc([N+](=O)[O-])ccc1N2,AC50,[4],0.0098 µM (active)
same,AC50,[10],0.00229 µM (active)
same,AC50,[7],0.00463 µM (active)
CC(=O)Nc1ccc(O)cc1,outcome,[4],inactive
same,outcome,[5],inactive
OCC(CO)(CBr)CBr,AC50,[5],16.7 µM (active)
